Sampled rows, rich in hits. Any-hit rate of the full collection: about 13%.
Pf growth 48h – inhibits P. falciparum growth in the first generation, 48 h; Potency, µM (titrated, usually from 28.7 µM), inactives show at the highest dose activity change, negative = inhibition, most hits filed as inhibitors; 5.9% of 310,000 active; AID 504832; P. falciparum luciferase growth in erythrocytes, 48 h; further: potency means the concentration at half of the fitted maximal effect
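Luminescence readout; reporter = integrated firefly luciferase in P. falciparum. RBC culture at 2% hematocrit, 0.1% parasitemia final, 37 C/5% CO2; decreased signal taken as growth inhibition.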
HCMV antiviral – human cytomegalovirus inhibition; HFF cells, HCMV-luciferase reporter, 72 h; active compounds read low; activity change, negative = inhibition, % at 57.5 µM; 4.5% of 410,000 active; in the data active means activity change below about -60%; inconclusive means no clear call, values can overlap the other calls; inactive means above about -39%
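Compounds were evaluated in HFFs infected with an HCMV luciferase reporter virus (MOI 1 PFU/cell). Luciferase in lysates collected 72 h post infection served as the replication measure.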
HCV inh – HCV inhibition; AID 651820; 3.4% of 340,000 active; Huh7.5.1 HCVcc-Cre infection, luciferase reporter, 44 h; Potency, µM (titrated, usually from 41.8 µM), for the others: top-dose activity change, negative = inhibition, actives largely listed as inhibitors; further: potency means the concentration at half of the fitted maximal effect
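Reporter virus HCVcc-Cre (~0.5 moi) infects cells exposed to compound; seeding density 1,000 cells/well with 4 h settling beforehand. Luminescence, 15 sec read, taken 44 h post-infection following a 15 min RT substrate incubation.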
Pf growth 96h – inhibits malaria parasite growth, 96 h; P. falciparum luciferase reporter growth, 96 h; Potency, µM (top dose mostly 28.7 µM), for inactives: at the top dose activity change, negative = inhibition, most hits filed as inhibitors; 6.9% of 320,000 active; AID 504834; further: potency means the concentration at half of the fitted maximal effect
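Two-generation exposure (96 h) targets delayed-death phenotype. Reporter parasites carrying integrated firefly luciferase, in red cells at 2% hematocrit and 0.05% parasitemia final, kept at 37 C, 5% CO2; luminescence loss indicates inhibition.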
Starred values were filed as active, the others as inactive. Unless noted, the call rests on the fitted dose curve; in most records, active means well fitted inhibition curve with a large enough effect; inconclusive means small, poorly fitted or top-dose-only effect, or another doubt; inactive means no such curve, though single readings can be large or run the other way. On the % scale 0 is the no-effect control and ±100 the full control effect.

What do the screens show for `COc1ccccc1CNC(=O)Cc1c(C)c2c(cc(C)c3c(C)c(C)oc32)oc1=O`?
HCMV antiviral: 8

How did Cc1onc(-c2c(F)cccc2Cl)c1C(=O)N1CCc2ccccc2C1 do in these assays?
Pf growth 48h: 5.9µM*; HCMV antiviral: -10; HCV inh: -1%; Pf growth 96h: inconclusive

What do the screens show for `CCCNC(=O)N1CCCN(S(=O)(=O)c2ccc3c(ccn3CC)c2)CC1`?
HCMV antiviral: -6

What do the screens show for `CC(C)NC(=O)CCCOc1ccc(Cl)cc1Cl`?
HCMV antiviral: 38; HCV inh: 2%; Pf growth 96h: 10µM*

Results for CC(C)N(C(=O)CSc1nnc(-c2cc3ccccc3cc2O)n1Cc1ccco1)C(C)C ?
Pf growth 48h: 2.1µM*; HCMV antiviral: -5; HCV inh: inconclusive; Pf growth 96h: 35%

What do the screens show for `CC(C)C[C@H](NC(=O)c1nc[nH]c1C(=O)NC1CCN(C(=O)OC(C)(C)C)CC1)C(=O)OC(C)(C)C`?
Pf growth 48h: 1.5µM*; HCMV antiviral: 24; HCV inh: 6%; Pf growth 96h: 2.3µM*

What do the screens show for `CCS(=O)(=O)c1ncc(Cl)c(C(=O)NCc2ccc(OC)cc2)n1`?
HCMV antiviral: -97*

What do the screens show for `O=C(O)c1ccc(N[C@@H]2OC[C@@H](O)[C@@H](O)[C@@H]2O)cc1`?
Pf growth 48h: -3%; Pf growth 96h: 3%

How did Cc1ccc(C(=O)N2CCc3cc(CNC(=O)COc4ccccc4)ccc32)cc1 do in these assays?
HCMV antiviral: 33

Results for N#Cc1ccc(C(=O)Nc2cc(-c3ccccc3)nn2-c2ccccc2)cc1 ?
Pf growth 48h: 24%; HCMV antiviral: -8; HCV inh: 10µM*; Pf growth 96h: inconclusive

Results for COc1ccccc1NC(=S)N1CCC(c2nc3cc(C)c(C)cc3[nH]2)CC1 ?
Pf growth 48h: inconclusive; HCMV antiviral: 4; HCV inh: 9%; Pf growth 96h: 12µM*

How did Cc1cc(C(=O)N/N=C/c2ccc[nH]2)n[nH]1 do in these assays?
Pf growth 48h: 84%; HCMV antiviral: inconclusive; HCV inh: 1.4µM*; Pf growth 96h: 50%

How did COc1ccccc1-c1nnc2sc(C3CCCCC3)nn12 do in these assays?
Pf growth 48h: 10µM*; HCMV antiviral: inconclusive; HCV inh: -13%; Pf growth 96h: 20%

How did Clc1ccc(-c2nn3c(C4COc5ccccc5O4)nnc3s2)cc1 (configuration not stated) do in these assays?
Pf growth 48h: -5%; HCMV antiviral: -99*; HCV inh: 3%; Pf growth 96h: inconclusive

What do the screens show for `N#CC[n+]1cc(-c2ccc(Cl)cc2)n2c1CCC2`?
Pf growth 48h: inconclusive; HCMV antiviral: 20; HCV inh: 6%; Pf growth 96h: -8%

Results for CC(C)Cn1c(-c2csc3ccccc23)n[nH]c1=S ?
Pf growth 48h: 2%; HCMV antiviral: -18; HCV inh: 13%; Pf growth 96h: inconclusive

What do the screens show for `CSc1nc(-c2ccccc2)nc2ccccc12`?
HCMV antiviral: 33

How did COC(=O)c1cc(C)nc2c1c(=O)nc(SCc1ccccc1F)n2C1CC1 do in these assays?
HCMV antiviral: 4

How did O=C(CCC1N=C2c3ccccc3N=C(SCc3ccccc3F)N2C1=O)NCc1ccc(F)cc1 (configuration not stated) do in these assays?
HCMV antiviral: 31

How did CCOC(=O)c1c(NC(=O)c2ccco2)sc2c1CCCCC2 do in these assays?
HCMV antiviral: inconclusive; HCV inh: inconclusive; Pf growth 96h: -3%

What do the screens show for `Cc1ccc(O)c2ncccc12`?
Pf growth 48h: -19%; Pf growth 96h: inconclusive

How did CCn1c(=O)c2cc(C(=O)NCCN3CCOCC3)sc2c2ccccc21 do in these assays?
HCMV antiviral: 153; HCV inh: 11µM*; Pf growth 96h: 11%

Source: PubChem BioAssay (National Center for Advancing Translational Sciences (NCATS))
